Reference: PubChem BioAssay AID651804 (National Center for Advancing Translational Sciences (NCATS), 2012)
The whole screen tested about 1,200 compounds, of which about 20 (2%) were called active. About 23% were inconclusive and are not listed. This is one part of a sample in which actives are shown more often than they occur. A number with no mark means an inactive call. The call rests on the fitted dose curve; in most records, active means well fitted inhibition curve with a large enough effect; inconclusive means small, poorly fitted or top-dose-only effect; inactive means no such curve, though single readings can be large or run the other way.

Biological target: Transcriptional regulator ERG (Homo sapiens) (UniProt P11308)
Sequence (P11308 whole entry, looked up): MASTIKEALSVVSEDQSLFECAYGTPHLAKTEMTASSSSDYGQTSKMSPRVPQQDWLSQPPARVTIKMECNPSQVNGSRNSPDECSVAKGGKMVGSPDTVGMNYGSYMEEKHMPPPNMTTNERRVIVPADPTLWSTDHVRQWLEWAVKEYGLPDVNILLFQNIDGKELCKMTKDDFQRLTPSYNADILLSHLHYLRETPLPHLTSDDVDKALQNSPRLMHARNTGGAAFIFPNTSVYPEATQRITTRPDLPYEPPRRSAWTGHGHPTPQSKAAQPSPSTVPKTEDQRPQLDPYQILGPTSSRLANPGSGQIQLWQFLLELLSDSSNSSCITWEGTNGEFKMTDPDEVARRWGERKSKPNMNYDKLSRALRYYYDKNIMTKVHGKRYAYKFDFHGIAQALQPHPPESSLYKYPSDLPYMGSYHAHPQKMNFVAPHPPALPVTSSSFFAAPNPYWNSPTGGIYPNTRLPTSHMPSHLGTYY
Experiment: qHTS for Small Molecule Inhibitors of the ERG Ets/DNA interaction: HTRF assay against cherry picks
Details: His-ERG Ets domain with biotin-DNA; series mostly up to 154 µM; activity change, negative = inhibition: at the top concentration
Excerpt: The Ets family of proteins is a family of ~30 conserved transcription factors defined by the presence of an ~85 amino acid domain referred to as the Ets domain, which mediates sequence-specific DNA binding to a core DNA element GGAA/T.The Ets family member ERG has been linked to several neoplasms. […] More extensive studies of the effects of over-expression of ERG in prostate cells have recently been carried out and have shown that over-expression of ERG results in increased invasion. […] We will carry out a high throughout screen to identify inhibitors of the interaction between ERG and DNA using a fluorescence polarization (FP) assay with a His-tagged ERG Ets domain and fluorescently-labeled DNA probes to develop small molecule inhibitors of this interaction as probes to test this hypothesis and lay the groundwork for the development of targeted therapies against ERG. This is the counterscreen against the cherry picks. NIH Molecular Libraries Probe Production Network [MLPCN] NIH Chemical Genomics Center [NCGC] Grant: NS066464 PI Name: John Bushweller, University of Virgina
2 ul of protein solution (200 nM ERG domain in 300mM KCl, 50mM Tris-HCl, 1mM EDTA, 1mM DTT, pH 7.5); 20 nl Control plate and compound library plate; 2 ul of 200 nM biotin-DNA; incubate for 10 min at RT; 1 ul of anti-His antibody conjugated to the long-life fluorescent cryptate donner […] (5ng/ul) and streptavidin conjugated to the acceptor compound […] (0.2 ng/ul) mix; incubate 10 min and measure FRET (Excitation = 320 nm, Emission = 615, 665 nm).
Potency means the concentration at half of the fitted maximal effect.

| SMILES | activity change, negative = inhibition [%] | Potency |
| --- | --- | --- |
| O=C(CNC(=S)N(Cc1ccccc1)Cc1cccnc1)NC1CCCCC1 | -9.71 | – |
| COC(=O)c1ccccc1SC(CC(=O)c1ccccc1)c1ccc(F)cc1 (stereo unspecified) | -9.34 | – |
| COc1ccc(NC(=O)CSc2nc(C)c3c(c2C#N)CCCC3)cc1 | -22.1 | – |
| COc1ccc(N(CCC(=O)Nc2ccccc2F)S(=O)(=O)c2ccc(C)cc2C)cc1 | 1.43 | – |
| Cc1ccc(NS(=O)(=O)c2ccc(NC(=O)c3ccccc3C(=O)O)cc2)cc1C | -25.4 | – |
| COC(OC)c1nc(SCC(=O)Nc2cccc(Cl)c2)ncc1C(=O)O | -14 | – |
| Cc1cccc(NC2(C(=O)O)CCCC2)c1 | 2.86 | – |
| CCc1cc(C(=O)NNC(=S)Nc2cccc(C)c2)cs1 | -26.5 | – |
| CSc1ccccc1NC(=O)CN(C)C(=O)/C=C/c1ccccc1 | -23.6 | – |
| CCn1nc(C)c(CNC(=O)c2cc(COc3ccccc3SC)on2)c1C | -14.4 | – |
| CSc1nc(-c2ccc(Cl)cc2)nn1C(=O)c1ccccc1 | -19.6 | – |
| O=C(Nc1cc(-c2nc3cc(Cl)ccc3o2)ccc1Cl)c1cccs1 | 111 | – |
| Cc1cc(C)cc(-n2ccnc2SCC(=O)Nc2ccc(C)c(Cl)c2)c1 | -25.1 | – |
| O=C(NCCCc1ccccc1)C(=O)NCC1OCCN1S(=O)(=O)c1ccccc1 (stereo unspecified) | -28.9 | – |
| COc1ccc(C(=O)N[C@H](C(=O)N2CCN(c3ccccc3F)CC2)C(C)C)cc1 | -6.15 | – |
| Cc1nc(Nc2cccc(F)c2)c2oc3ccccc3c2n1 | -29.2 | – |
| Cc1cc(C)nc(N2CCN(c3nnnn3-c3ccccc3)CC2)n1 | 3.18 | – |
| CCc1ccc(NC(=O)/C(C#N)=C/c2cc3ccc(C)cc3nc2N2CCOCC2)cc1 | 73.4 | – |
| C=CCC[C@H](Cc1ccc(F)cc1)C(=O)OC[C@@H](Cc1c[nH]c2ccccc12)NC(=O)[C@H](CC=C)CC(=O)N(CCO)Cc1ccccc1 | -14.7 | – |
| CNCCCOc1cc(C)cc(C)c1C | -21.6 | – |
| CCCCn1c(N)c(N(CC(C)C)C(=O)c2ccc(S(=O)(=O)N3CCC(C)CC3)cc2)c(=O)[nH]c1=O | -4.46 | – |
| COc1ccccc1C(C)NC(=O)c1cc(S(=O)(=O)N2CCCCC2)ccc1C (stereo unspecified) | 0.53 | – |
| O=C1CCN(S(=O)(=O)c2ccc(Br)cc2)CCN1 | -26.1 | – |
| CC(C)(CNC(=O)CC1C(=O)NCCN1Cc1cccc(F)c1)N1CCOCC1 (stereo unspecified) | -3.02 | – |
| CS(=O)(=O)NN1C(=O)c2ccccc2NC1c1cccc(O)c1 (stereo unspecified) | -27.5 | – |
| CCCN(CC(=O)Nc1ccc(F)c(F)c1F)C(=O)C1CC(=O)N(Cc2ccccc2)C1 (stereo unspecified) | -22.6 | – |

| SMILES | activity change, negative = inhibition [%] | Potency |
| --- | --- | --- |
| CC(=O)OCC(=O)C1=CCC2C3CCC4=CC(=O)C=CC4(C)C3(F)C(OC(C)=O)CC12C (stereo unspecified) | -16.2 | – |
| Cc1ccc(S(=O)(=O)N2CCC[C@H]2C(=O)NC2CCCCC2)cc1 | -19.9 | – |
| Cc1nccn1C[C@@H]1CCc2c(c3ccccc3n2C)C1=O | -12.8 | – |
| COc1ccc(Nc2ncnc3sccc23)cc1OC | -22.8 | – |
| CN(C)CCN1C(=O)c2cccc3cc([N+](=O)[O-])cc(c23)C1=O | – | 7.94 µM (active) |
| CCOc1cc(CNc2cccc3[nH]c(C)nc23)ccc1OC | -20.8 | – |
| CC(=O)Nc1ccc(S(=O)(=O)Nc2nc3ccccc3nc2Nc2ccc(O)c(C(=O)O)c2)cc1 | -17.6 | – |
| CCCC(NC(=O)C(C)Sc1nnnn1C1CC1)c1ccccc1 (stereo unspecified) | -15.9 | – |
| CCNc1nc(OCC)nc(N2CCC(Cc3ccccc3)CC2)n1 | 4.46 | – |
| COc1ccc(NC2CCCN(C(=O)C3(C)CCCCC3)C2)cc1OC (stereo unspecified) | -11.5 | – |
| O=C(C1CCN(CCc2ccccc2)CC1)N1CCOCC1 | -17 | – |
| CC(=O)N1CCN(c2nnc(-c3ccccc3)c3ccccc23)CC1 | 2.55 | – |
| O=C1c2ccccc2C(=O)c2c1ncn2-c1ccccc1 | – | 15.8 µM (active) |
| CCC(Oc1ccccc1F)C(=O)NCCCn1ccnc1 (stereo unspecified) | -4.46 | – |
| CCCN1C[C@H](CSC)C[C@@H]2c3cccc4[nH]cc(c34)C[C@H]21 | – | 14.1 µM (active) |
| CN(C)c1ccc2c(c1)C(=NO)c1ccccc1-2 | – | 70.8 µM (active) |
| CC(=O)Nc1ccc2c(c1)NC(=O)CC2 | -12.5 | – |
| Cc1ccc(C(=O)N2CCCCC2C(=O)O)cc1S(=O)(=O)N1CCCCC1 (stereo unspecified) | -26.3 | – |
| Cc1cc(C)cc(NC(=O)CCOc2ccccc2)c1 | -18.5 | – |
| COc1cccc(-c2nn(C)c3sc(C(=O)NCc4ccc(OC)cc4OC)cc23)c1 | 1.17 | – |
| Cc1ccc2oc(-c3ccc(NC(=O)CC(C)C)cc3)nc2c1 | -28 | – |
| CC(=O)NC(CC(=O)Nc1nc(-c2ccccc2)c(C(C)=O)s1)c1ccccc1 (stereo unspecified) | -23 | – |
| CCn1nc(C)cc1C(=O)N1CCCC(N2CCN(Cc3ccc4c(c3)OCO4)CC2)C1 (stereo unspecified) | -15.2 | – |
| CCN(CC(=O)Nc1ccccc1C(F)(F)F)C(=O)c1ccc(N2C(=O)CCC2=O)cc1 | -29.6 | – |
| COC(=O)Nc1ccc(S(=O)(=O)NNC(=O)c2c(O)c3ccccc3n(C)c2=O)cc1 | -6.74 | – |
